Sampled rows, rich in hits. Any-hit rate of the full collection: about 6%.
D1 antag: blocks dopamine activation of the human D1 receptor; P21728; HEK293 TREx D1 cells, calcium flux, dopamine EC80; active compounds read low; activity change, negative = inhibition, % at 10 µM; actives 3.2% (n = 360,000); in the data active = activity change below about -30%
Target sequence (P21728 whole entry, looked up): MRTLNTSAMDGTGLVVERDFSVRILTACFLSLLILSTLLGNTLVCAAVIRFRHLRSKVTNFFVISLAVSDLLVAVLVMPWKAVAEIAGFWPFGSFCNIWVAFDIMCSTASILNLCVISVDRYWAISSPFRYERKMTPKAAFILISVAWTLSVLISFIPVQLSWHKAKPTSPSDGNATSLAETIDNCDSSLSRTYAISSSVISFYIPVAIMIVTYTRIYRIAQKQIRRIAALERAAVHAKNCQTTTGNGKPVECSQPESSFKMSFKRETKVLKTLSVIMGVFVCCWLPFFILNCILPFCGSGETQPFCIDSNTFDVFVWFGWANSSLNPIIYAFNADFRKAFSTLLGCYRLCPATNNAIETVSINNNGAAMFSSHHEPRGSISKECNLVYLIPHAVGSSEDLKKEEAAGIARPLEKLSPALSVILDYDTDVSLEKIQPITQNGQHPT
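Compound effects on dopamine-evoked calcium signalling were measured in tetracycline-induced HEK293 Trex D1 cells. Dopamine at EC80 followed a 180 s compound pre-read, and fluorescence was tracked kinetically for 180 s more.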
DRD3 antagonist: D3 dopamine receptor (human) antagonism. P35462. D3R cells, DiscoveRx beta-arrestin luminescence, antagonist mode; active compounds read low. max response, negative = inhibition, %. actives 2.5% (n = 360,000). AID 652054; in the data active = max response below about -50%; inconclusive = no clear call, values can overlap the other calls
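Cells plated overnight at 1500 cells/well, then exposed to library compounds with dopamine controls for 90 minutes at 37 degrees C. DiscoveRx reagent added for 30–60 minutes at room temperature; luminescence read, quantitative HTS format.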
D1 PAM: enhances dopamine response at the human D1 receptor; HEK293 TREx D1 cells, calcium flux, dopamine EC20 potentiation; potentiation, % at 10 µM; actives 0.036% (n = 360,000); AID 504651; in the data active = potentiation above about 30%
D1 ag: human D1 receptor agonism; HEK293 T-REx D1 cells, calcium flux, agonist mode; activation, % at 2 µM; P21728; actives 1% (n = 360,000); in the data active = activation above about 30%
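Inducible HEK293 T-REx D1 cells, force-coupled to calcium signalling, were plated at 4000 cells/well with tetracycline and held overnight at 30 C. After no-wash calcium dye loading, compound-evoked calcium rise over 180 s flagged agonists.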
Chronic BCR inh: chronic active BCR signaling inhibition. ABC-DLBCL IkBa-CBG/CBR reporter, luminescence ratio, 4 h. Potency, µM (doses to about 46.1 µM), hits mostly inhibitors. actives 0.05% (n = 340,000); active = well fitted inhibition curve with a large enough effect in the signal ratio, with a control signal flat, not every such curve was filed as active; inconclusive = small, poorly fitted or top-dose-only effect, or effect the other way, or a change in a side signal; the % refers to the signal ratio
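TMD8 human ABC-DLBCL cells with doxycycline-inducible IκBα–green luciferase fusion and unfused red luciferase, in 0.5% FBS medium; compounds up to 46 uM, 4 h at 37C. Green/red luminescence ratio, filter-overlap corrected, fitted to concentration-response curves.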
D3 ag: D3 dopamine receptor (human) agonism | AID 652048 | actives 0.58% (n = 410,000) | D3R DiscoveRx beta-arrestin cells, luminescence, 90 min | P35462 | max activation, %; in the data active = max activation above about 30%
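Cells at 1500/well, incubated overnight, then treated with pinned compounds (dopamine as control) for 90 min at 37 degrees C. DiscoveRx reagent added for 30 - 60 minutes at room temperature; luminescence read.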
Of the large screens only hits and unclear results are named; the others gave an inactive call.

Cc1cc(OCC(O)CN2CCN(c3ccccn3)CC2)cc(C)c1Cl (stereo not given)	Chronic BCR inh inconclusive, D3 ag 51.0
N#CC1=C(SCC(=O)NC2CC2)NC(=O)C(C#N)C12CCCCC2 (stereo not given)	none
CC(=O)Nc1ccc(S(=O)(=O)NCCNS(=O)(=O)c2ccc(NC(C)=O)cc2)cc1	none
CC(=O)c1cccc(NC(=O)CCS(=O)(=O)c2ccc(Br)s2)c1	none
COc1ccc([N+](=O)[O-])cc1NC(=O)CCN1CCN(c2ccccc2OC)CC1	D1 antag -46, DRD3 antagonist -76
O=C(C1=C[C@H](c2ccccc2)C[C@H](OCc2ccc(CO)cc2)O1)N1CCN(Cc2ccccc2)CC1	DRD3 antagonist -50.2
CCOC(=O)CSCc1c(C#N)c2ccccc2n1C	DRD3 antagonist -52.4
Nc1[nH]nc2c1NN(c1ccc(Cl)cc1Cl)N2	D1 antag -38, Chronic BCR inh inconclusive
Cc1ccc(NC(=O)CN2C(=O)CSc3ccc(S(=O)(=O)N4CCCC4)cc32)c(C)c1	none (no result: DRD3 antagonist, Chronic BCR inh)
Cc1cccc(CS(=O)(=O)Cc2ccc(C(=O)NCc3ccccc3)o2)c1	none
Cc1nc2ccccc2c2oc(C(=O)NCCCN3CCCC(C)C3)cc12 (stereo not given)	DRD3 antagonist -77.2, Chronic BCR inh inconclusive
COc1cc(C(=O)OC2CSCC2NC(=O)c2ccccc2)cc(OC)c1OC (stereo not given)	Chronic BCR inh inconclusive
O=c1c2ccccc2nc2n1CCS2	none
Cc1cc(OCC(=O)NC2CCN(Cc3ccccc3)CC2)c2c(C)cc(=O)oc2c1	DRD3 antagonist -63
O=C(Nc1ccccc1)c1ccc(CN2CCc3ccccc3C2)cc1	DRD3 antagonist inconclusive
O=S(=O)(NCCN1CCCC1)c1cccc2cccnc12	DRD3 antagonist inconclusive
N#C/C(=N\Nc1ccc([N+](=O)[O-])cc1)C(=N)N1CCOCC1	Chronic BCR inh inconclusive
Cc1cccc(N2CCN(C(=O)c3ccc4c(c3)N(Cc3ccccc3)C(=O)c3ccccc3S4(=O)=O)CC2C)c1 (stereo not given)	none (no result: DRD3 antagonist, Chronic BCR inh)
CC(C)(C)N(Cc1cc2ccccc2[nH]c1=O)C(=O)c1cccc([N+](=O)[O-])c1	D3 ag 47
COc1cc(CN(CCN(C)C)Cc2ccccc2)ccc1OCc1ccccc1	D1 antag -75.6
O=c1[nH]nc(SCc2ccccc2)n1C1CC2C=CC1C2 (stereo not given)	D1 antag -32.3, Chronic BCR inh inconclusive
COc1ccc(C(C)NC(=S)NCc2ccc(F)cc2)cc1 (stereo not given)	none
COc1ccc(Br)cc1CN1C(=O)c2ccccc2C1C(=O)NC1CCCCCC1 (stereo not given)	none (no result: DRD3 antagonist, Chronic BCR inh)
O=C(CC1C(=O)N(c2ccccc2)C(=O)N1CCC1=CCCCC1)Nc1ccc(F)cc1 (stereo not given)	none (no result: DRD3 antagonist, Chronic BCR inh)
O=C(CSC(=S)N1CCSCC1)c1ccc(Cl)cc1	D1 antag -46
CCCN(CCC)CCc1cccc2c1CC(=O)N2	D3 ag 81 (no result: D1 antag, DRD3 antagonist, D1 PAM, D1 ag, Chronic BCR inh)
COc1ccc(Cl)cc1Nc1nc2ccc(C(=O)c3ccccc3)cc2n2cnnc12	none (no result: DRD3 antagonist, Chronic BCR inh)
COc1ccc(S(=O)(=O)N2CCN(c3ccccc3OC)CC2)cc1-c1noc(C)n1	none (no result: DRD3 antagonist, Chronic BCR inh)
CCOC(=O)c1nn(-c2ccc(OC)cc2)c(=O)c2c(NC(=O)Cc3ccccc3)scc12	none (no result: DRD3 antagonist, Chronic BCR inh, D3 ag)
COc1ccc(S(=O)(=O)N(CC(=O)NCCSCc2ccccc2)c2ccc(C)cc2)cc1	D1 ag 31.8 (no result: DRD3 antagonist, Chronic BCR inh)
CCCCN(C)CCNC(=O)c1cc2c(-c3ccccc3F)nn(C)c2s1	DRD3 antagonist -95, Chronic BCR inh inconclusive
CCCCNc1c(-c2ccc(SC3CCCCC3)cc2)nc2cnccn12	Chronic BCR inh inconclusive, D3 ag 40 (no result: D1 antag, D1 PAM, D1 ag)
Cc1cc(=O)oc(C)c1C(=O)NCCCN1CCN(c2ccccc2F)CC1	DRD3 antagonist inconclusive
COc1cccc(CNC(=O)C2CCN(Cc3cc4ccccc4n3Cc3ccccc3)CC2)c1OC	none (no result: DRD3 antagonist)
COc1ccc(S(=O)(=O)NCC2CCCN(Cc3ccccc3C)C2)cc1 (stereo not given)	D1 antag -30
Cc1cc(C)nc(SCC(=O)OCC(=O)Nc2nc3ccccc3s2)n1	D1 ag 31
O=C(CN1CCC(n2nnc3cc(F)ccc32)CC1)NCCc1ccccc1	none
CCc1ccc(N2C(=O)C(Cl)=C(Nc3ccc(C(=O)N4CCCC4)cc3)C2=O)cc1	DRD3 antagonist -57
O=C(CSc1nnnn1-c1ccccc1)CC(=O)Nc1ccc(Cl)cc1	D1 antag -34
O=C(COC(=O)Cc1ccccc1F)Nc1ccc2c(c1)OCCO2	none
Oc1ccc(N=Nc2ccc3c(c2)OCCO3)c2ncccc12	DRD3 antagonist -66, D1 ag 41, Chronic BCR inh inconclusive
O=C(Nc1cc(C(F)(F)F)ccc1Cl)C(Sc1nnc(-c2cccs2)o1)c1ccccc1 (stereo not given)	D1 antag -45, Chronic BCR inh inconclusive
O=C(OCc1ccccc1Cl)c1ccc(-n2cnnc2)cc1	D1 antag -36, Chronic BCR inh inconclusive
Cc1c(C(=O)N2CCCC2)oc2c1-c1nn(CC(=O)NCc3ccccc3Br)cc1CC2	none (no result: DRD3 antagonist, Chronic BCR inh)
CCc1cc2c(=O)[nH]c(-c3ccccn3)nc2s1	DRD3 antagonist -68.3, Chronic BCR inh inconclusive
CCn1cnc2c1c(=O)n(Cc1cccc(Br)c1)c(=O)n2Cc1ccccc1	D3 ag 35.0
COc1ccc(-c2nc3cnccn3c2NCc2ccccc2)cc1SC1CCCCC1	D3 ag 40
CCOCCn1c(SCc2ccc(C)cc2)nc2c1c(=O)[nH]c(=O)n2C	D1 antag -38.0
Cc1ccc(NC2=NCC(=O)N2Cc2ccccc2)c(C)c1	Chronic BCR inh inconclusive, D3 ag 39.2
Cc1cc(C)c2nc(N(Cc3cccnc3)C(=O)CCOc3ccccc3)sc2c1	none (no result: D1 antag, DRD3 antagonist)
Cc1ccccc1NC(=O)CCS(=O)(=O)c1ccc(Br)s1	none
Cc1cc(C(=O)Nc2cccc(F)c2)c2c(C)nn(-c3cccc(Cl)c3C)c2n1	D1 antag -39 (no result: DRD3 antagonist, Chronic BCR inh)
O=C(NNC(=O)c1ccc([N+](=O)[O-])cc1)c1ccc(F)cc1	none (no result: D1 antag, D1 PAM, D1 ag, Chronic BCR inh)
Cc1cc(OCC(=O)Nc2cccnc2)c2c(C)c(C)c(=O)oc2c1	D1 antag -37
N#CC(C#N)=C/C=C(\Nc1ccc(Cl)cc1)c1ccc(Cl)cc1	D1 ag 78.6, Chronic BCR inh inconclusive
